Test results reported in PubChem BioAssay (EPA / NIEHS).
Active and inactive are the calls of the source. Rule for the calls: active = hit-call score of the fitted dose curve at least 0.9, where 1 is the maximum; inactive = score below 0.9.

What was measured:
Conditions in all cases: mRNA level, 48 h; actives raise or lower the signal
[1] = read-out: ABC Transporter (ABCB1), ABCB1 (gene 5243); assay: LTEA_HepaRG_ABCB1: Life Technologies and Expression Analysis (LTEA) Assay for ABC Transporter (ABCB1) using HepaRG (AID 2283460)
Summary of the method: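 Human liver HepaRG line treated 48 h with up to 100 uM compound (eight half-log points, 0.5% DMSO); ABCB1 mRNA change fitted bidirectionally against DMSO controls.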

[2] = read-out: growth arrest and DNA damage 45 (GADD45B), GADD45B (gene 4616); assay: LTEA_HepaRG_GADD45B: Life Technologies and Expression Analysis (LTEA) Assay for growth arrest and DNA damage 45 (GADD45B) using HepaRG (AID 2283461)
Summary of the method: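 Values are bidirectional concentration-response fits against 0.5% DMSO controls. Underlying data: qRT-PCR mRNA levels in human HepaRG liver cells treated 48 h in serum-free induction medium, eight concentrations topping at 100 uM.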

[3] = read-out: ABC Transporter (ABCC3), ABCC3 (gene 8714); assay: LTEA_HepaRG_ABCC3: Life Technologies and Expression Analysis (LTEA) Assay for ABC Transporter (ABCC3) using HepaRG (AID 2283462)
Summary of the method: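 Differentiated HepaRG liver cells receive test chemicals at eight concentrations (max 100 uM) for 48 h. Expression of ABCC3 is quantified by qRT-PCR against ACTB, GAPDH and POLR2A, and activity is fitted in both directions against the DMSO control.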

[4] = read-out: ABC Transporter (ABCB11), ABCB11 (gene 8647); assay: LTEA_HepaRG_ABCB11: Life Technologies and Expression Analysis (LTEA) Assay for ABC Transporter (ABCB11) using HepaRG (AID 2283463)
Summary of the method: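 Using HepaRG cultures held in 0.5% DMSO, chemicals were tested at half-log dilutions from 100 uM for 48 h. Induction or suppression of ABCB11 mRNA, normalized to ACTB, GAPDH and POLR2A, was fitted bidirectionally against vehicle.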

[5] = read-out: ABC Transporter (ABCC2), ABCC2 (gene 1244); assay: LTEA_HepaRG_ABCC2: Life Technologies and Expression Analysis (LTEA) Assay for ABC Transporter (ABCC2) using HepaRG (AID 2283464)
Summary of the method: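 Gene expression of ABCC2 was determined by qRT-PCR in HepaRG cells exposed 48 h to chemicals (highest 100 uM, half-log dilutions). Activity was fitted in both directions relative to 0.5% DMSO vehicle.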

[6] = read-out: Broad substrate specificity ATP-binding cassette transporter ABCG2 (Homo sapiens) (UniProt Q9UNQ0); assay: LTEA_HepaRG_ABCG2: Life Technologies and Expression Analysis (LTEA) Assay for ABC Transporter (ABCG2) using HepaRG (AID 2283465)
Summary of the method: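 Gene expression of ABCG2 in HepaRG liver cells is quantified by qRT-PCR following 48 h exposure across an eight-point series topping at 100 uM. Values come from bidirectional fitting relative to DMSO vehicle.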

[7] = read-out: ATP-citrate lyase (ACLY), ACLY (gene 47); assay: LTEA_HepaRG_ACLY: Life Technologies and Expression Analysis (LTEA) Assay for ATP-citrate lyase (ACLY) using HepaRG (AID 2283466)
Summary of the method: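 ACLY expression changes in human HepaRG liver cells are quantified by qRT-PCR after 48 h exposure to test chemicals (maximum 100 uM, half-log steps). Values are fitted in both directions relative to 0.5% DMSO vehicle.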

[8] = read-out: Peroxisomal acyl-coenzyme A oxidase 1 (ACOX1) gene, ACOX1 (gene 51); assay: LTEA_HepaRG_ACOX1: Life Technologies and Expression Analysis (LTEA) Assay for Peroxisomal acyl-coenzyme A oxidase 1 (ACOX1) gene using HepaRG (AID 2283467)
Summary of the method: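 Human HepaRG hepatic cultures, 48 h treatment with test chemicals up to 100 uM. ACOX1 expression read by qRT-PCR relative to 0.5% DMSO vehicle.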

[9] = read-out: Alkaline Phosphatase, Placental (ALPP) gene, ALPP (gene 250); assay: LTEA_HepaRG_ALPP: Life Technologies and Expression Analysis (LTEA) Assay for Alkaline Phosphatase, Placental (ALPP) gene using HepaRG (AID 2283468)
Summary of the method: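 Expression of ALPP was quantified by qRT-PCR against three housekeeping genes in human HepaRG cultures treated for 48 h with an eight-point concentration series up to 100 uM. Activity in either direction was fitted relative to 0.5% DMSO.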

[10] = read-out: Bcl-2 (BAD) gene, BAD (gene 572); assay: LTEA_HepaRG_BAD: Life Technologies and Expression Analysis (LTEA) Assay for Bcl-2 (BAD) gene using HepaRG (AID 2283469)
Summary of the method: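 Activity values reflect up- or down-regulation of BAD mRNA in human HepaRG hepatic cells treated 48 h in serum-free medium, with eight-point half-log dosing capped at 100 uM and 0.5% DMSO vehicle.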

[11] = read-out: Bcl-2 (BAX) gene, BAX (gene 581); assay: LTEA_HepaRG_BAX: Life Technologies and Expression Analysis (LTEA) Assay for Bcl-2 (BAX) gene using HepaRG (AID 2283470)
Summary of the method: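 Cells were thawed, plated for 48 h, moved to serum-free induction medium and dosed for 48 h (highest concentration 100 uM, half-log steps, 0.5% DMSO). Total RNA was then analysed for BAX expression by qRT-PCR.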

[12] = read-out: adenosine kinase (ADK) gene, ADK (gene 132); assay: LTEA_HepaRG_ADK: Life Technologies and Expression Analysis (LTEA) Assay for adenosine kinase (ADK) gene using HepaRG (AID 2283471)
Summary of the method: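 ADK expression quantified by qRT-PCR, normalised to three housekeeping genes, after 48 h exposure of HepaRG cells to eight concentrations (top 100 uM, half-log steps, duplicate, 0.5% DMSO). Up- or down-regulation fitted relative to vehicle.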

[13] = read-out: Alpha-fetoprotein (AFP) gene, AFP (gene 174); assay: LTEA_HepaRG_AFP: Life Technologies and Expression Analysis (LTEA) Assay for Alpha-fetoprotein (AFP) gene using HepaRG (AID 2283472)
Summary of the method: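 Chemicals were tested on differentiated HepaRG cells for 48 hours at eight concentrations up to 100 uM, with 0.5% DMSO as vehicle. AFP expression was then quantified by qRT-PCR and analyzed for gain or loss relative to DMSO.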

BCL2L11 (gene 10018) = assay: LTEA_HepaRG_BCL2L11: Life Technologies and Expression Analysis (LTEA) Assay for Bcl-2 (BCL2L11) gene using HepaRG (AID 2283473)
Summary of the method: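 Cells were plated, cultured 48 h, switched to serum-free induction medium, then dosed in duplicate for 48 h at eight half-log concentrations up to 100 uM. Lysates underwent RNA isolation and TaqMan qRT-PCR; gain or loss versus DMSO was fitted.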

[14] = read-out: Apolipoprotein A-V (APOA5) gene, APOA5 (gene 116519); assay: LTEA_HepaRG_APOA5: Life Technologies and Expression Analysis (LTEA) Assay for Apolipoprotein A-V (APOA5) gene using HepaRG (AID 2283474)
Summary of the method: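 Human liver HepaRG cells are treated 48 h with test chemicals (100 uM top, half-log dilutions, 0.5% DMSO). APOA5 mRNA induction or loss is measured by qRT-PCR relative to vehicle.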

[15] = read-out: Apoptosis regulator Bcl-2 (Homo sapiens) (UniProt P10415); assay: LTEA_HepaRG_BCL2: Life Technologies and Expression Analysis (LTEA) Assay for Bcl-2 gene using HepaRG (AID 2283475);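 note: BCL2 transcript by TaqMan qRT-PCR normalised to ACTB GAPDH and POLR2A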
Summary of the method: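 Plated human HepaRG cells are exposed to test chemicals for 48 h across eight concentrations from 100 uM downward in half-log steps (0.5% DMSO). BCL2 expression is then measured by qRT-PCR with housekeeping normalisation and fitted bidirectionally against vehicle.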

[16] = read-out: Bcl-2 (BID) gene, BID (gene 637); assay: LTEA_HepaRG_BID: Life Technologies and Expression Analysis (LTEA) Assay for Bcl-2 (BID) gene using HepaRG (AID 2283476)
Summary of the method: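 Cells are plated, cultured 48 h, switched to serum-free induction medium, then dosed 48 h (100 uM top, half-log steps, 0.5% DMSO). RNA is isolated and BID expression read by qRT-PCR.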

Caspase-3 (Homo sapiens) = Caspase-3 (Homo sapiens) (UniProt P42574); assay: LTEA_HepaRG_CASP3: Life Technologies and Expression Analysis (LTEA) Assay for cysteine-aspartic acid protease (CASP3) using HepaRG (AID 2283477)
Sequence of Caspase-3 (Homo sapiens) (P42574 whole entry, looked up): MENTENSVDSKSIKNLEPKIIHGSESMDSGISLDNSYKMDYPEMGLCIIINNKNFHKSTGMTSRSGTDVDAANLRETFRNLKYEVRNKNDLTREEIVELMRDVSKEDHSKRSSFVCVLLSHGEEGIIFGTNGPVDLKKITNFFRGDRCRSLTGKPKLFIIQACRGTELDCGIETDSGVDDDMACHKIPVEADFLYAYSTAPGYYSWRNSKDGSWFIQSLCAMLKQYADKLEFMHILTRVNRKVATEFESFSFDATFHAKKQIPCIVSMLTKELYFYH
Summary of the method: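 In HepaRG liver cells dosed for 48 h at up to 100 uM (eight-point, duplicate), CASP3 expression changes are scored by qRT-PCR. Activity is fitted in both directions with 0.5% DMSO as baseline.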

[17] = read-out: Cytochrome P450 (CYP24A1), CYP24A1 (gene 1591); assay: LTEA_HepaRG_CYP24A1: Life Technologies and Expression Analysis (LTEA) Assay for Cytochrome P450 (CYP24A1) using HepaRG (AID 2283478)
Summary of the method: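 Human liver HepaRG cultures receive each chemical for 48 h across an eight-point half-log series topping at 100 uM in 0.5% DMSO. Induction or suppression of CYP24A1 mRNA is scored relative to vehicle after housekeeping-gene normalization.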

[18] = read-out: Cytochrome P450 (CYP1A2), CYP1A2 (gene 1544); assay: LTEA_HepaRG_CYP1A2: Life Technologies and Expression Analysis (LTEA) Assay for Cytochrome P450 (CYP1A2) using HepaRG (AID 2283479)
Summary of the method: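 Assesses CYP1A2 mRNA in human HepaRG liver cells after 48 h chemical exposure at up to 100 uM. Values come from qRT-PCR with bidirectional curve fitting relative to DMSO.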

Measured: outcome

Sequence of Broad substrate specificity ATP-binding cassette transporter ABCG2 (Homo sapiens) (Q9UNQ0 whole entry, looked up): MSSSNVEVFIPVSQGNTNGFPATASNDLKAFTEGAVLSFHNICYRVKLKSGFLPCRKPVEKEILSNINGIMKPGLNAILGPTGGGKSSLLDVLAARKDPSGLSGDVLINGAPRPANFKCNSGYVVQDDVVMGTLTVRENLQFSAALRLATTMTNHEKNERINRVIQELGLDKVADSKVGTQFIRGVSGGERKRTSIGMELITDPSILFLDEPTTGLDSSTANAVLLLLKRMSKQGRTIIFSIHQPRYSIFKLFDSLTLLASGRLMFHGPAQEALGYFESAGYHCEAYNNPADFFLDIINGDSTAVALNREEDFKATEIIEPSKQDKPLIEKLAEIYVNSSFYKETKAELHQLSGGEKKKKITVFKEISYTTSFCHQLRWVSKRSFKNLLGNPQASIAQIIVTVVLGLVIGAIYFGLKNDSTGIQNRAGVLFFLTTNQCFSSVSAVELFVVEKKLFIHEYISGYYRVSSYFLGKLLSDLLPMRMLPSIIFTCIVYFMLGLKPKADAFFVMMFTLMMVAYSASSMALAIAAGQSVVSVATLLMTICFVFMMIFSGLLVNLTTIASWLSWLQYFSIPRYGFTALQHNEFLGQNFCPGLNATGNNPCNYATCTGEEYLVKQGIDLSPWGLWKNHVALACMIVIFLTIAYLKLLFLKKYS
Sequence of Apoptosis regulator Bcl-2 (Homo sapiens) (P10415 whole entry, looked up): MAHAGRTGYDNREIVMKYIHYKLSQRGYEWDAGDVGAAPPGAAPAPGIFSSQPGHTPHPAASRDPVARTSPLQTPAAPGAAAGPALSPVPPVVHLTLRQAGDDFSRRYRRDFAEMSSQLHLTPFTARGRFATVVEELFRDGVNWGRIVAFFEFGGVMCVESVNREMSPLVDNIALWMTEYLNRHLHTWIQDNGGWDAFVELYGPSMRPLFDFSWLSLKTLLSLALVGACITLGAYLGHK

O=C(CCl)c1ccccc1
inactive: all assays above

N#CCCCCC#N
inactive: all assays above

O=[N+]([O-])c1ccc(Cl)cc1
inactive: all assays above
